# Out of some 39,000 compounds screened, about 1,500 (3.8%) were called active. The list comes from a sample in which actives are over-represented; it also holds similar structures and randomly drawn compounds.
# Test system: HSkMC (human skeletal muscle cells)
# Test: cytotoxicity call (relative viability < 0.9)
# Settings: 10 µM
row,Compound,cytotoxicity call
1,C=C(C)[C@H]1O[C@H]2CC[C@@]3(C)[C@@](O)(CC[C@H]4[C@@H]5OC(C)(C)[C@H]6C[C@@H]7C(=C)Cc8c(Cl)cc9[nH]c(c5c9c8[C@@]76O)[C@@]43C)[C@]23O[C@@H]3[C@H]1O,inactive
2,C[N+](C)(C)CCCl,inactive
3,CN1CCc2cc3c(cc2C1O)OCO3.Cl (stereo not given),inactive
4,C[C@@H]1C(=O)O[C@H]2[C@H](O)[C@@]34[C@@H]5OC(=O)[C@@]3(O[C@@H]3OC(=O)[C@H](O)[C@@]34[C@H](C(C)(C)C)[C@H]5O)[C@@]12O,inactive
5,CCOCC(=O)N[C@H]1CCSC1=O,inactive
6,CC(C)(O)/C=C/C(=O)[C@](C)(O)[C@H]1[C@H](O)C[C@@]2(C)[C@H]3CC=C4[C@@H](CC(=O)C(=O)C4(C)C)[C@]3(C)C(=O)C[C@]12C,active
7,CCC1(C2OC(C3OC(O)(CO)C(C)CC3C)CC2C)CCC(C2(C)CCC3(CC(O)C(C)C(C(C)C(OC)C(C)C(=O)[O-])O3)O2)O1.[Na+] (stereo not given),inactive
8,Cc1ccc2c(CCN)c(C)n(C)c2c1,inactive
9,CC(=O)NCCSS(C)(=O)=O.CN(C)c1ccc2c(-c3ccccc3C(=O)O)c3ccc(N(C)C)cc3[o+]c2c1,inactive
10,COc1ccccc1C1(N)CC1,inactive
11,CCCCC[C@H]1C(=O)O[C@H](C)[C@H](NC(=O)c2cccc(NC=O)c2O)C(=O)O[C@@H](C)[C@@H]1OC(=O)CC(C)C,inactive
12,NC[C@@H](CC(=O)O)c1ccccc1,inactive
13,CC(=O)OCC1=C(C(=O)O)N2C(=O)[C@@H](NC(=O)CCC[C@@H](N)C(=O)O)[C@@H]2SC1,inactive
14,CC(=O)OC1CC2C(C)(C)C(=O)C=CC2(C)C2CCC3(C)C(=CC(=O)OC3c3ccoc3)C12C (stereo not given),inactive
15,CCCCCCCCCC(=O)O[C@@H]1[C@@H](C)[C@@]2(O)[C@@H](C=C(CO)C[C@]3(O)C(=O)C(C)=C[C@@H]23)[C@@H]2C(C)(C)[C@]12OC(=O)CCCCCCCCC,inactive
16,CC(C)C[C@@H](NC(=O)[C@H](Cc1ccccc1)NC(=O)CNC(=O)[C@@H](C)NC(=O)[C@@H](N)Cc1ccc(O)cc1)C(=O)O,inactive
17,CCCCCCCCCCCCCCCC[n+]1ccccc1.[Cl-],active
18,NC1CC1c1ccccc1.O=S(=O)(O)O (stereo not given),inactive
19,CC(C)(C)NCC(O)c1ccccc1Cl.Cl (stereo not given),inactive
20,CC[C@@H](C)C(=O)O[C@H]1[C@H](O)[C@H]2[C@@H](CN3C[C@@H](C)CC[C@@H]3[C@@]2(C)O)[C@H]2C[C@]34O[C@]5(O)[C@@H](OC(=O)[C@@](C)(O)[C@@H](C)O)CC[C@@]3(C)[C@@H]5[C@@H](OC(C)=O)[C@@H](OC(C)=O)[C@@H]4[C@@]21O,inactive
21,CC(=O)O[C@H]1C[C@@H]2CC[C@@H]3[C@H](CC[C@@]4(C)[C@H]3C[C@H]([N+]3(C)CCCCC3)[C@@H]4OC(C)=O)[C@@]2(C)C[C@@H]1[N+]1(C)CCCCC1,inactive
22,NC1(c2ccc(Cl)cc2)CC1,inactive
23,O=C1C=C2C=CC3CC2(O1)C1CCCCN31 (stereo not given),inactive
24,Oc1ccccc1-c1ccccc1O,inactive
25,COC(=O)[C@@H](N)CCCNC(N)=N[N+](=O)[O-],inactive

row,Compound,cytotoxicity call
1,CCOC(=O)c1c(CN2CCN(Cc3ccccc3)CC2)n(Cc2ccccc2)c2cc(Br)c(O)cc12,active
2,COC1C(O)C(C)OC(OC2CCC3(C=O)C(CCC4C3CCC3(C)C(C5=CC(=O)OC5)CCC43O)C2)C1O (stereo not given),active
3,NC(=O)CN1CC[C@@H](NC(=O)[C@@H]2CCCN2)C1=O,inactive
4,O=C1C[C@H](c2ccccc2)[C@@H]2CNCCN12,inactive
5,CN(C)C(=O)CCC(=O)N1C[C@H]2C[C@@H]1CN2,inactive
6,CC1=C2CC3C(CC=C4CC(O)CCC43C)C2CCC12OC1CC(C)CNC1C2C (stereo not given),inactive
7,O=c1cccc2n1C[C@H]1CNC[C@H]2C1,inactive
8,O=C1C[C@@H](CO)CN1,inactive
9,CCC(C(=O)[O-])C1CCC(C)C(C(C)C(O)C(C)C(=O)C(CC)C2OC3(C=CC(O)C4(CCC(C)(C5CCC(O)(CC)C(C)O5)O4)O3)C(C)CC2C)O1.[Na+] (stereo not given),inactive
10,CCC1(c2ccccc2)C(=O)NC(=O)NC1=O,inactive
11,COC(=O)C[C@](O)(CCC(C)(C)O)C(=O)O[C@@H]1C(OC)=C[C@]23CCCN2CCc2cc4c(cc2[C@H]13)OCO4,active
12,N.N.[Cl][Pt][Cl],inactive
13,CCCC(C)C1(CC)C(=O)N=C([S-])NC1=O.[Na+] (stereo not given),inactive
14,C1COC2(CCNCC2)OC1,inactive
15,O=c1cccc2n1C[C@@H]1C[C@H]2CN(CCO)C1,inactive
16,O/N=C1\CN2CCC1CC2,inactive
17,CN[C@H]1C[C@@H](N)[C@H](O)[C@@H](O[C@@H]2O[C@H](CO)[C@H](O)[C@@H]3O[C@@]4(O[C@H]23)O[C@H]([C@@H](N)CO)[C@H](O)[C@H](O)[C@H]4O)[C@@H]1O,active
18,CCC(=O)CCCCC[C@@H]1NC(=O)[C@H]2CCCCN2C(=O)[C@H]([C@@H](C)CC)NC(=O)[C@H](Cc2cn(OC)c3ccccc23)NC1=O,active
19,CN1CCC2(C)c3cc(O)ccc3N(C)C12.O=C(O)C=CC(=O)O (stereo not given),inactive
20,C[C@@H]1O[C@@H](O[C@@H]2C[C@@H](O)[C@]3(CO)[C@H]4[C@H](O)C[C@]5(C)[C@@H](C6=CC(=O)OC6)CC[C@]5(O)[C@@H]4CC[C@]3(O)C2)[C@H](O)[C@H](O)[C@H]1O,active
21,COc1ccn(C)c(=O)c1C#N,inactive
22,COCC(=O)N[C@@H]1[C@@H]2CNC[C@@H]21,inactive
23,CN(C)C(=O)[C@@]1(Cc2ccccc2CN=[N+]=[N-])N=C(c2ccc(OCCCO)cc2)O[C@H]1c1ccccc1N=[N+]=[N-],inactive
24,COc1cc(C2c3cc4c(cc3C(O)C3COC(=O)C23)OCO4)cc(OC)c1OC (stereo not given),inactive
25,COc1cc2c(cc1OC)C1C(=O)c3ccc4oc(C(C)C)cc4c3OC1CO2 (stereo not given),inactive

# Reference: the antibiotic and cytotoxicity screens of Wong et al. (2023)
